Our source for the outcome and AC50 values is PubChem BioAssay (EPA / NIEHS).

Molecules are shown by their SMILES. The source made the active and inactive calls. The calls were made as follows: active = hit-call score of the fitted dose curve at least 0.9, where 1 is the maximum; inactive = score below 0.9.

Conditions in all cases: mRNA level, 48 h; actives raise or lower the signal
Read-out in assay [1]: Cytochrome P450 (CYP24A1), CYP24A1 (gene 1591)
The assay is described as follows: LTEA_HepaRG_CYP24A1: Life Technologies and Expression Analysis (LTEA) Assay for Cytochrome P450 (CYP24A1) using HepaRG (AID 2283478). Put shortly: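 qRT-PCR read-out: CYP24A1 transcript levels normalized to three housekeeping genes, bidirectional curve fits against 0.5% DMSO baseline. Human HepaRG cells treated 48 h with chemicals at eight concentrations from 100 uM in half-log steps.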

Read-out in assay [2]: Cytochrome P450 (CYP1A2), CYP1A2 (gene 1544)
Briefly: LTEA_HepaRG_CYP1A2: Life Technologies and Expression Analysis (LTEA) Assay for Cytochrome P450 (CYP1A2) using HepaRG (AID 2283479). In outline: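 HepaRG, 48 h exposure, top 100 uM, half-log 8-pt, 0.5% DMSO vehicle, duplicates. Readout: TaqMan qRT-PCR of CYP1A2 mRNA, housekeeping-normalized (ACTB/GAPDH/POLR2A). Gain/loss fit relative to DMSO baseline.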

Read-out in assay [3]: cysteine-aspartic acid protease (CASP8), CASP8 (gene 841)
The assay is described as follows: LTEA_HepaRG_CASP8: Life Technologies and Expression Analysis (LTEA) Assay for cysteine-aspartic acid protease (CASP8) using HepaRG (AID 2283480). Put shortly: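 HepaRG, 48 h exposure, duplicate wells; 8 conc, half-log from 100 uM, 0.5% DMSO. Serum-free induction medium. CASP8 mRNA by TaqMan qRT-PCR, norm. ACTB/GAPDH/POLR2A; gain/loss fitted vs DMSO.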

Read-out in assay [4]: Cytochrome P450 (CYP2B6), CYP2B6 (gene 1555)
The assay is described as follows: LTEA_HepaRG_CYP2B6: Life Technologies and Expression Analysis (LTEA) Assay for Cytochrome P450 (CYP2B6) using HepaRG (AID 2283481). In outline:
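Read-out is CYP2B6 mRNA by TaqMan qRT-PCR, normalized to three housekeeping genes and fitted bidirectionally against 0.5% DMSO baseline. Human HepaRG cells received test chemicals for 48 h, top concentration 100 uM, half-log dilutions.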

Read-out in assay [5]: Cytochrome P450 2C19 (Homo sapiens) (UniProt P33261)
The assay is described as follows: LTEA_HepaRG_CYP2C19: Life Technologies and Expression Analysis (LTEA) Assay for CYP2C19 using HepaRG (AID 2283482). In outline:
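HepaRG, 48 h chemical exposure, 8-pt half-log series from 100 uM in 0.5% DMSO, duplicates. Readout: CYP2C19 mRNA by TaqMan qRT-PCR, housekeeping-normalized. Bidirectional fit vs DMSO baseline; phenobarbital 1mM as induction control.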

Read-out in the next assay: CYP2C8 (gene 1558)
The assay is described as follows: LTEA_HepaRG_CYP2C8: Life Technologies and Expression Analysis (LTEA) Assay for CYP2C8 using HepaRG (AID 2283483). In outline: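 CYP2C8 mRNA induction or loss, by qRT-PCR normalized to ACTB/GAPDH/POLR2A, is read in HepaRG cells after 48 h treatment. Concentrations run from 100 uM down in half-log dilutions, with 0.5% DMSO as vehicle and baseline.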

Read-out in a further assay: CYP2C9 (gene 1559)
The assay is described as follows: LTEA_HepaRG_CYP2C9: Life Technologies and Expression Analysis (LTEA) Assay for CYP2C9 using HepaRG (AID 2283484). In outline:
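Cells plated 48 h, switched to serum-free induction medium, then treated in duplicate for 48 h at eight concentrations (max 100 uM, 0.5% DMSO). RNA then analysed by qRT-PCR for CYP2C9; curves fitted in both directions relative to DMSO.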

Read-out in a further assay: CYP4A11 (gene 1579)
The assay is described as follows: LTEA_HepaRG_CYP4A11: Life Technologies and Expression Analysis (LTEA) Assay for CYP4A11 using HepaRG (AID 2283486). In outline:
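CYP4A11 transcript levels were quantified by TaqMan qRT-PCR after HepaRG human liver cells were treated for 48 hours with test chemicals (top 100 uM, half-log dilutions, 0.5% DMSO). Gain or loss of signal was fitted relative to DMSO.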

Read-out in assay [6]: Cytochrome P450 3A4 (Homo sapiens) (UniProt P08684)
The assay is described as follows: LTEA_HepaRG_CYP3A4: Life Technologies and Expression Analysis (LTEA) Assay for CYP3A4 using HepaRG (AID 2283487). Put shortly:
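HepaRG, 48 h exposure, 8-pt CRC from 100 uM (half-log), 0.5% DMSO, duplicates; serum-free induction medium. Readout: CYP3A4 mRNA, qRT-PCR, ACTB/GAPDH/POLR2A normalization. Bidirectional fit vs DMSO.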

Read-out in assay [7]: DNA damage-inducible transcript 3 (DDIT3), DDIT3 (gene 1649)
Briefly: LTEA_HepaRG_DDIT3: Life Technologies and Expression Analysis (LTEA) Assay for DNA damage-inducible transcript 3 (DDIT3) using HepaRG (AID 2283488). Put shortly: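 HepaRG plated 48 h, switched to serum-free induction medium, dosed 48 h (100 uM top, half-log, 8 pts, 0.5% DMSO, n=2); RNA isolated; DDIT3 by qRT-PCR; bidirectional curve fit vs DMSO.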

Read-out in assay [8]: Early growth response protein 1 (EGR1) transcription factor, EGR1 (gene 1958)
Briefly: LTEA_HepaRG_EGR1: Life Technologies and Expression Analysis (LTEA) Assay for Early growth response protein 1 (EGR1) transcription factor using HepaRG (AID 2283490). Put shortly: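 Read-out is EGR1 mRNA level by qRT-PCR, normalized to three housekeeping genes and analysed for gain or loss of signal against 0.5% DMSO. Source cells: human HepaRG, treated 48 h at up to 100 uM in half-log dilutions.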

Read-out in assay [9]: Ezrin (EZR), EZR (gene 7430)
The assay is described as follows: LTEA_HepaRG_EZR: Life Technologies and Expression Analysis (LTEA) Assay for Ezrin (EZR) using HepaRG (AID 2283491). Put shortly: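 Read-out is EZR transcript level by qRT-PCR, normalized to three housekeeping genes and fitted bidirectionally against the DMSO control. Human HepaRG cells received test chemicals for 48 h at eight half-log concentrations up to 100 uM in 0.5% DMSO.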

Read-out in assay [10]: Cytochrome P450 3A7 (Homo sapiens) (UniProt P24462)
The assay is described as follows: LTEA_HepaRG_CYP3A7: Life Technologies and Expression Analysis (LTEA) Assay for CYP3A7 using HepaRG (AID 2283492). In outline:
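CYP3A7 transcript levels were read by TaqMan qRT-PCR on Fluidigm arrays after 48 h chemical exposure of human HepaRG cells, with housekeeping-gene normalisation. Eight half-log concentrations up to 100 uM in 0.5% DMSO were tested in duplicate.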

Read-out in another assay: CYP3A5 (gene 1577)
The assay is described as follows: LTEA_HepaRG_CYP3A5: Life Technologies and Expression Analysis (LTEA) Assay for CYP3A5 using HepaRG (AID 2283493). In outline:
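HepaRG plated 48 h, switched to serum-free induction medium, chemicals added 48 h (max 100 uM, half-log, 0.5% DMSO). RNA isolated; CYP3A5 by TaqMan qRT-PCR. Gain/loss vs DMSO.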

Read-out in assay [11]: Fatty Acid-Binding Protein 1 (FABP1), FABP1 (gene 2168)
Briefly: LTEA_HepaRG_FABP1: Life Technologies and Expression Analysis (LTEA) Assay for Fatty Acid-Binding Protein 1 (FABP1) using HepaRG (AID 2283494). Put shortly:
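HepaRG, 48 h post-plating switched to serum-free induction medium, then dosed 48 h (duplicate, 8 pts, ≤100 uM, 0.5% DMSO). RNA → Fluidigm TaqMan qRT-PCR, FABP1 normed to ACTB/GAPDH/POLR2A. Bidirectional curve fit vs DMSO.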

Read-out in assay [12]: Cytochrome P450 4A22 (Homo sapiens) (UniProt Q5TCH4)
Briefly: LTEA_HepaRG_CYP4A22: Life Technologies and Expression Analysis (LTEA) Assay for Cytochrome P450 4A22 (CYP4A22) using HepaRG (AID 2283495). Put shortly: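 HepaRG, 48 h post-plating -> serum-free induction medium; dosed 48 h, duplicate, 8 conc. (100 uM top, half-log), 0.5% DMSO. Readout: CYP4A22 mRNA by qRT-PCR, ACTB/GAPDH/POLR2A normalization; gain/loss fit relative to DMSO.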

Read-out in assay [13]: Cytochrome P450 7A1 (Homo sapiens) (UniProt P22680)
Briefly: LTEA_HepaRG_CYP7A1: Life Technologies and Expression Analysis (LTEA) Assay for Cytochrome P450 7A1 (CYP7A1) using HepaRG (AID 2283496). In outline:
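HepaRG cells plated 48 h, then switched to serum-free induction medium and exposed in duplicate for 48 h to 8-point half-log series from 100 uM in 0.5% DMSO. CYP7A1 mRNA by qRT-PCR (TaqMan), normalized to ACTB/GAPDH/POLR2A; bidirectional fit versus DMSO.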

Read-out in assay [14]: Glutathione S-Transferase (GSTA2), GSTA2 (gene 2939)
The assay is described as follows: LTEA_HepaRG_GSTA2: Life Technologies and Expression Analysis (LTEA) Assay for Glutathione S-Transferase (GSTA2) using HepaRG (AID 2283497). In outline: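 HepaRG, 48 h dosing, 8-pt half-log CRC from 100 uM, 0.5% DMSO vehicle, n=2; RNA → Fluidigm TaqMan qRT-PCR; GSTA2 vs ACTB/GAPDH/POLR2A; gain/loss fit vs DMSO.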

Read-out in the next assay: CYP2E1 (gene 1571)
Briefly: LTEA_HepaRG_CYP2E1: Life Technologies and Expression Analysis (LTEA) Assay for CYP2E1 using HepaRG (AID 2283485). Put shortly: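 Human liver line HepaRG, plated 48 h, then serum-free induction medium + chemical x 48 h; 8-pt CRC from 100 uM, half-log, 0.5% DMSO, n=2. Readout: CYP2E1 mRNA qRT-PCR vs ACTB/GAPDH/POLR2A; bidirectional fit vs DMSO.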

Read-out in assay [15]: Pro-epidermal growth factor (Homo sapiens) (UniProt P01133)
The assay is described as follows: LTEA_HepaRG_EGF: Life Technologies and Expression Analysis (LTEA) Assay for Epidermal growth factor (EGF) using HepaRG (AID 2283489). In outline:
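qRT-PCR readout of EGF transcript after 48 h chemical exposure of HepaRG cells; eight concentrations from 100 uM down in half-log steps, duplicate wells, 0.5% DMSO vehicle. Bidirectional curve fitting against DMSO baseline.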

One may read the AC50 as the concentration giving half of the maximal activity seen.

Chain of Cytochrome P450 3A7 (Homo sapiens) (P24462 whole entry, looked up): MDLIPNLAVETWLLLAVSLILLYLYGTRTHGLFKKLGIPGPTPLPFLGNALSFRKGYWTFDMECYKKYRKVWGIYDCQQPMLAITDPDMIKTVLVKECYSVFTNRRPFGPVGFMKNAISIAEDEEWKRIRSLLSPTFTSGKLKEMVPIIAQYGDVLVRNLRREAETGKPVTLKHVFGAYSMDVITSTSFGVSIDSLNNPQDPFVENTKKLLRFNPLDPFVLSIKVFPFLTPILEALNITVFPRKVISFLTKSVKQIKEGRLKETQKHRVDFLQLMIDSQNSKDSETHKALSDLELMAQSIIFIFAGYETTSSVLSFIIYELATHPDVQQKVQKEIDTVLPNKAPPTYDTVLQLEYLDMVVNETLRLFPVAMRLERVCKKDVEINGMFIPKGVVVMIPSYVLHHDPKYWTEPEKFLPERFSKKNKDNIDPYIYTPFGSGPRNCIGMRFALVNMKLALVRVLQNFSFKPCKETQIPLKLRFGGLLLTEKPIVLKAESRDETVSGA
Chain of Cytochrome P450 2C19 (Homo sapiens) (P33261 whole entry, looked up): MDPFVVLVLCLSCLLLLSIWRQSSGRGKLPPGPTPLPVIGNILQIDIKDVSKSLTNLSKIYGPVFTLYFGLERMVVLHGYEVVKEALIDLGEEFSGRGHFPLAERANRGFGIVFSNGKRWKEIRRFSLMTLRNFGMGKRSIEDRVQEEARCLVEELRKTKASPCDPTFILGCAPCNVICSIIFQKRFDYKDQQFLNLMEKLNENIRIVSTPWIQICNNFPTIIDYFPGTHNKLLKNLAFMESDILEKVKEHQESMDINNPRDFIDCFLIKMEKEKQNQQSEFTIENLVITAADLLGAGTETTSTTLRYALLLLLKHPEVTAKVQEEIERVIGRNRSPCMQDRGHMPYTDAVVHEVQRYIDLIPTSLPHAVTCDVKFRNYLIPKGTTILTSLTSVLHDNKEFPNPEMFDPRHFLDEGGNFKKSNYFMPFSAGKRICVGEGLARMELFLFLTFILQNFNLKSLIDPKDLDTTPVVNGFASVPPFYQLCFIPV
Chain of Cytochrome P450 3A4 (Homo sapiens) (P08684 whole entry, looked up): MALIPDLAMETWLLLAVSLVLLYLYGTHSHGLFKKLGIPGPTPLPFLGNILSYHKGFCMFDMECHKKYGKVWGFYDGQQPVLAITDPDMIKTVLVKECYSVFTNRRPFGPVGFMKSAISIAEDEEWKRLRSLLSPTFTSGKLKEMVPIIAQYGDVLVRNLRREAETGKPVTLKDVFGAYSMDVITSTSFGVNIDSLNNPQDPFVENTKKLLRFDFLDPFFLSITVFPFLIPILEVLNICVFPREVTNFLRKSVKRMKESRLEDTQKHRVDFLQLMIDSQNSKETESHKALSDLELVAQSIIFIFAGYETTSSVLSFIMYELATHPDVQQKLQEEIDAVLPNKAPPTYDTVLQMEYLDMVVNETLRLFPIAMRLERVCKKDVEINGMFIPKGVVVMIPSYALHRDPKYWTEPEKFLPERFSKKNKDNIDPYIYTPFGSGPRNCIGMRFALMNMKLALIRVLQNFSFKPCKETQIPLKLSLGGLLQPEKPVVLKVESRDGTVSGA

Consider `CCC(C)N(C)C(=O)c1cc2ccccc2c(-c2ccccc2Cl)n1` (stereo not drawn), for which the molecule was called inactive (in assay [1]; in [3]; in the assay with CYP2C9 (gene 1559); in [8]; in [9]; in [10]). The molecule was classed as inactive in assay [13] and in assay [14]. Also, the AC50 is 50.5 µM (active) in [2]; 1.38 µM (active) in [4]; 4.31 µM (active) in assay [5]; 1.77 µM (active) with CYP2C8 (gene 1558); 15.4 µM (active) in the assay with CYP4A11 (gene 1579); 3.23 µM (active) in assay [6]. Besides, the AC50 in assay [7] is 46.6 µM (active); with CYP3A5 (gene 1577), 31.8 µM (active); in [11] it was 13 µM (active); in assay [12], 13.1 µM (active).

Regarding `c1ccc2occc2c1`, the outcome (in assay [1]; in [2]; in assay [3]; in assay [5]; with CYP2C8 (gene 1558); with CYP2C9 (gene 1559)) was inactive. The molecule was called inactive (with CYP4A11 (gene 1579); in assay [6]; in assay [7]; in assay [8]; in assay [9]; in [10]). Moreover, the molecule was classed as inactive (with CYP3A5 (gene 1577); in [11]; in assay [12]; in [13]; in assay [14]). Moreover, in assay [4], the AC50 is 5.44 µM (active).

With `CC(=O)CC(c1ccccc1)c1c(O)c2ccccc2oc1=O` (stereo not drawn), the molecule was called inactive (in assay [1]; in assay [2]; in assay [3]; in the assay with CYP2C8 (gene 1558); with CYP2C9 (gene 1559); in assay [7]). The molecule was called inactive (in assay [15]; in assay [8]; in [9]; with CYP3A5 (gene 1577); in assay [11]; in assay [13]). In addition, the molecule was classed as inactive in assay [14]. Moreover, the concentration at half-maximal activity (AC50) is 29.7 µM (active) in assay [4], 5.47 µM (active) in assay [5], 73.8 µM (active) in the assay with CYP2E1 (gene 1571) and 34.7 µM (active) in assay [10].
